Out of some 53,000 sequences screened, about 3,700 (7%) were called active.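 Rule for the calls: active = gene knockdowns whose robust z-score for IL-1 alpha signal is at least 2 or at most -2, so actives lie on both sides; inactive = the rest.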 Many of the other results were omitted from the sample, so actives are more common in it than they were.
experiment: Components of the Cytosolic LPS Sensing Pathway: Gene Identification via Genome-wide siRNA Screen; settings: RAW264.7 macrophages, IL-1a HTRF, actives lie on both sides, screened at 100 nM (by protocol), cells primed 5 h with Pam3CSK4 first;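 note: robust z of the log signal after scaling to non-targeting control siRNA wells of the plate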
Summary of the method: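 Using IL-1a HTRF as read-out, the screen measured release from RAW264.7 cells after 48h siRNA knockdown (100 nM), 5 h Pam3CSK4 priming and 24 h cytosolic LipidA. Values were expressed relative to negative-control wells as robust z-scores.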

Sequence | z-score
GGGUAGAAUCCAAGAAGCGTT against Hoxb3 | -2.08 (active)
GCGGGAGCUUAGCUUUUAUTT against G6pc3 | 3.33 (active)
GGAAACCAAAGAUAAACUCTT against Ccdc186 | 0.726 (inactive)
CGAUUACUACAUAAUUGCCTT against Efnb3 | 1.63 (inactive)
CCAUCAGUUUCAUUAUUGGTT against Fpr-rs6 | -0.605 (inactive)
GGAUGAAGGGACGAAUUCATT against Pcdha6 | 0.635 (inactive)
GCAAUGCAUGAAGACUCGUTT against Ecsit | 0.835 (inactive)
GGUUGUACUUGUUUUUCCUTT against Dtwd1 | 1.35 (inactive)
GGGAGCAAAAGCUUUACUUTT against Prl3c1 | 2.25 (active)
CCUCAUAAAUUCACUCUCCTT against Bpifa2 | 0.984 (inactive)
GGACUCAAGACACCAGUUGTT against Rufy3 | -0.318 (inactive)
GCGACGAGAAGAAUCUGCUTT against Mtcl1 | -0.641 (inactive)
GGGACGACUCUUUCUUAUGTT against Olfr1264 | 0.822 (inactive)
GGAGACUGUCAUGGCUGUGTT against Olfr397 | -1.84 (inactive)
GGACUGAACCGUUUUAAAGTT against Fmo3 | -0.317 (inactive)
GCCAGUUUUGGUAUCCCGUTT against Lpcat2 | -1.2 (inactive)
GCUGGAGUUUCAGUCAAGGTT against Ctso | -0.355 (inactive)
GGAGAUCACAGCAAUCCGATT against Ccna1 | -1.01 (inactive)
GGGUAGCUUUAAAUAAAGGTT against Olfr801 | 2.47 (active)
CGUGGUCUUCACGAUUGGATT against Pde4c | 3.71 (active)
CCAAAGAUACCAUAGGAUUTT against Zc3h12a | 1.05 (inactive)
GGUUUAUGGAGCAAGUGAUTT against Actr3 | -2.07 (active)

Sequence | z-score
GGUGCCAAUCCUUUGGACATT against 4930590J08Rik | 3 (active)
GCCCUUCGUGAUGAAGAAUTT against B4galt3 | 0.829 (inactive)
GGAGACAGAUGAAUGAACCTT against Tifab | 0.0548 (inactive)
GCCCUCAUUUGUCCUACAUTT against Arhgef2 | 0.202 (inactive)
GGCACUCAGGAACUUCCUGTT against Eci3 | -2.05 (active)
GGGCCUAUGCUUACAAACGTT against Pkp3 | 2.37 (active)
GGCUUCAAGCUAUUCAUGATT against Dgkb | 0.126 (inactive)
CGAAUUUUGGAGAUGUAUGTT against Ddias | 0.376 (inactive)
CCAAAGAAGGUGAGAUUUGTT against Clstn1 | -0.161 (inactive)
GGUAGCUGUUUAGGACAAUTT against Arl6ip5 | 3.79 (active)
GGCUGGACACUGAGAAAAATT against Adcy4 | 1.63 (inactive)
GCCAGAGUACCACAUUAGUTT against Pcdhga4 | 0.921 (inactive)
GGGUUUCUUACUGAAGAAATT against Mindy2 | -1.43 (inactive)
GGCACUGCUAUUAACUACATT against 4933414I15Rik | -0.906 (inactive)
GGCGACAGUUGUUUUUGUGTT against Nlrp4b | -0.588 (inactive)
GCCUCACUUUGACUGUCGCTT against Tpgs2 | -0.289 (inactive)
GGAAACCUACUGUUGCACUTT against Wdr59 | -0.627 (inactive)
GGACUAAUUGGCCUCUGCUTT against Rpl22l1 | 0.638 (inactive)
GGCUUUAUCAGAUCCAACCTT against Tmem108 | 2.47 (active)
GGACACAUGGAAGAGGAUUTT against Rnf139 | 0.513 (inactive)
GGGAUAAAGAGAGACCCAATT against Flywch1 | 0.889 (inactive)
GGCUAAAUUAUUGCGCAAATT against C1qbp | 2.34 (active)

Sequence | z-score
GAAAAACUGCUGUUUUGGATT against Ly6g6d | 1.87 (inactive)
GUUUGAUGAUCACUGGGUCTT against Aqp2 | 1.6 (inactive)
GGGAACUGUUCCAUCUUGCTT against Olfr606 | 0.979 (inactive)
GGAUGUUUGGACCAAUCACTT against Iba57 | -0.962 (inactive)
CCCUCCAUGGAAAUGACAUTT against Slit3 | 2.4 (active)
CCCAGAAGGAUCUGCUCUUTT against Defa20 | -2.17 (active)
GGAACAGAUGGGUGUGAAATT against Wnt2b | -0.0195 (inactive)
GGGCUUCACUUCCUUAGGATT against Cog3 | 0.0276 (inactive)
GGAAAAAGAUGCGACAAUGTT against A930012O16Rik | -1.01 (inactive)
GGUGCUGAAGAUGCUGACGTT against Zfp503 | -1.46 (inactive)
CCCAAAGAAUUAUGAGUGUTT against Gpr149 | -0.678 (inactive)
CGAGCCUCUGUGAUAUCCATT against Cst11 | -2.69 (active)
GGAGAGACCAGAAUGGUAUTT against Fbxw21 | -1.12 (inactive)
GGUACUGAUUACUCUGUAUTT against Mrps17 | -0.388 (inactive)
GGUGAAAAGAUCAGAAUACTT against Fahd1 | -1.03 (inactive)
CCGGAGCUUUAUUGACACGTT against Rbm19 | 1.15 (inactive)
GCUUGCUAGAGUGAUCUCGTT against Adsl | -0.331 (inactive)
GGUUUUGGGUCUAUGCUUCTT against Sde2 | 0.311 (inactive)
GGAGGAACACAAGAUUUUCTT against Ppp2r5c | -0.322 (inactive)
GGACAACGUGCUCAUUAGUTT against Zfp709 | 0.0713 (inactive)
GCCAGUUUCCAGUCCUUGUTT against Dppa5a | -0.2 (inactive)
GGGUUCAAGAUAUCAAGUATT against 4933434E20Rik | 1.23 (inactive)

Sequence | z-score
GGGUUUUUGUCAAAUCUGUTT against Ttc5 | -2.24 (active)
GGCCAGCAAUAAAACUGUCTT against Max | -0.326 (inactive)
GGAGCCUCAGGUCCAAAUGTT against Fancd2os | 1.89 (inactive)
GCAACACAAACACUGGCUATT against D930020B18Rik | -1.57 (inactive)
GGCUUUCAGUUAUUUGACATT against Zfp709 | -0.636 (inactive)
GGAUAUUCCUGGACUGACATT against Rps6 | -0.996 (inactive)
GCAUUUUAGACUCAGAAUCTT against Car3 | -0.047 (inactive)
GGAAGUUUCUGGAAACACATT against Mbd3 | -0.487 (inactive)
GGAUGUUUGGACAUCAUUUTT against 2610002M06Rik | 0.204 (inactive)
CCUUGACCUUAAUGUCUUCTT against Fgf23 | 2.05 (active)
GGCCAUAAAAUGGUAGUAUTT against Trim36 | 0.0952 (inactive)
GGACACCAUCAAUUGAUUATT against Wdr27 | -0.127 (inactive)
GGCCUCAUGCAGGAACAUUTT against Polr2d | -2.34 (active)
GGAUGAUAUCUCAGUCAUGTT against Sult2a8 | 0.462 (inactive)
GGAACUUUCCUUUUUUGUCTT against Serpinb5 | 0.889 (inactive)
GGAGUUGGUUCUGUGUUAUTT against Tcf7l2 | -0.271 (inactive)
GGAACAGCCUAUGUGGUCUTT against Sf3b6 | -2.17 (active)
GGAUGCUAAUUCAAGUCUUTT against Slc1a7 | 0.292 (inactive)
GGCAUUGACCCUUCUUGGATT against Stam2 | -0.395 (inactive)
GGAACUAGCCUUCACUGACTT against Rabggta | 0.931 (inactive)
GCGGCGCAUGACUGAAAGATT against Chd8 | 0.86 (inactive)
GGUCUUUAUCUACCAUGGGTT against Itga7 | -1.29 (inactive)

Sequence | z-score
CCGUAACCCAGAAAAUGUATT against Eva1a | -2.01 (active)
CCAUUACUUCUGUGACCUCTT against Olfr32 | -0.289 (inactive)
GGACUGUGCAGUUAUUGUCTT against Psma6 | -2.17 (active)
CCUGCUCUUCGUUAUCUUGTT against Olfr552 | 1.59 (inactive)
GGGUGAUUGAUCACUACUUTT against Olfr279 | 0.784 (inactive)
GCUCAAAUGUUCUAAAAGCTT against Acmsd | -0.332 (inactive)
GCAAGUCCUAGUGUCCUGATT against N6amt1 | -0.213 (inactive)
CGACGUAUCCGUUCUAUAATT against Eif2s1 | -1.05 (inactive)
GGCUGUGGAUUUCUCUCUGTT against Kng1 | -0.334 (inactive)
GUUGUAUUUCUUUGUCCUCTT against Olfr1097 | 2.21 (active)
GGAAGGAACUCAAGAAGACTT against Ifrd1 | 2.13 (active)
GGUGUCAGAAGCAGUGUAUTT against Treml1 | 0.459 (inactive)
GGCAUUUUCGUAUAGUUACTT against B3gnt9 | 0.81 (inactive)
GGAAAAAUCAAAAGUGUUGTT against Tamm41 | -1.55 (inactive)
GGCCAAGUGCACCAUCCUATT against Gng13 | -0.852 (inactive)
GCUGGUGAGUCACUGAUGATT against Med22 | 1.32 (inactive)
GGCUUCAAAGGCAAAGUUCTT against Fbf1 | -1.5 (inactive)
GGCCUACGUGCUAAACAUCTT against Atp1b1 | 1.77 (inactive)
GGCAGUAGCCAGAAGGCAUTT against Rnf215 | 0.373 (inactive)
GGACAGAAUUGAAAUGCCUTT against Ropn1l | -2.08 (active)

Source: PubChem BioAssay AID1508600 (Functional Genomics Laboratory (NCATS/FGL), 2020)
